Article PMC7862700, “An all-to-all approach to the identification of sequence-specific readers for epigenetic DNA modifications on cytosine”

Columns and labels:
Assay in all cases: DAPPL (digital affinity profiling via proximity ligation, sequencing); 10 mM Tris-HCl pH 7.5, 50 mM NaCl, 1 mM DTT, 4% glycerol, room temperature, 30 min; GST-TFs on glutathione beads, 16-mer random dsDNA library, 0.1% formaldehyde crosslink after washing; high values mean tight binding
Settings in all cases: protein: recombinant; tags: N-terminal GST; dsDNA, one strand shown
FLI1 = molecular target: T1, FLI1 (Homo sapiens, UniProt Q01543 1-452)
T1 sequence: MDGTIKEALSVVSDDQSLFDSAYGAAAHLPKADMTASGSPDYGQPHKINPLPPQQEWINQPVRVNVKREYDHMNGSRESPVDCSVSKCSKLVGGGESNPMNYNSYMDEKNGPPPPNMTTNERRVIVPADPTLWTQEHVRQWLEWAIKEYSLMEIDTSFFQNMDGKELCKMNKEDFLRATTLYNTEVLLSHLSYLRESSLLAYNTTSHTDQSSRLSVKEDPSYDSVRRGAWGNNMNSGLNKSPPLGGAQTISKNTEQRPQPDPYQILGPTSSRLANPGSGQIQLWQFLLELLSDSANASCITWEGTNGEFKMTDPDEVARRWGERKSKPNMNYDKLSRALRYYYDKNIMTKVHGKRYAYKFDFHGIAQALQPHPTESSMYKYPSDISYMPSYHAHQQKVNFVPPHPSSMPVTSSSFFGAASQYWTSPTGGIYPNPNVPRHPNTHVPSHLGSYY
Outline: (§1)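 Human transcription factors were made in yeast as GST fusions, captured on glutathione beads and barcoded with DNA. With a tag-only sample included, the pool was incubated with 200 nmole of a random double-stranded 16-mer DNA library in Tris/NaCl/DTT/glycerol buffer at room temperature for 30 min, then crosslinked with 0.1% formaldehyde after washing, ligated by proximity, amplified and sequenced. For binding signal, each hexamer's read frequency for a factor is divided by its frequency for the tag-only sample.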

ELK1 = molecular target: T2, ELK1 (Homo sapiens, UniProt P19419 1-428)
T2 sequence: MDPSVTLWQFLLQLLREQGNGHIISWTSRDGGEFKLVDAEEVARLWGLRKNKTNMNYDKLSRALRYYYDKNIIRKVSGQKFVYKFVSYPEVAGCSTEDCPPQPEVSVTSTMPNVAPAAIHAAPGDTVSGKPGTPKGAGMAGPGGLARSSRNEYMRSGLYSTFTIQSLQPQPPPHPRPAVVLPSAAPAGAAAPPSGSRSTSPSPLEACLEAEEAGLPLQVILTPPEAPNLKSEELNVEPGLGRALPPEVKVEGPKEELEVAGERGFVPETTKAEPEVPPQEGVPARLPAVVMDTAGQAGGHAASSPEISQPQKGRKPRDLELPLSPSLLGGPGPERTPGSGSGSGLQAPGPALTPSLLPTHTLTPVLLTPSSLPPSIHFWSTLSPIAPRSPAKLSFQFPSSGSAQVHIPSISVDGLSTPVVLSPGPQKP
Outline: as §1

GABPA = molecular target: T3, GABPA (Homo sapiens, UniProt Q06546 1-454)
T3 sequence: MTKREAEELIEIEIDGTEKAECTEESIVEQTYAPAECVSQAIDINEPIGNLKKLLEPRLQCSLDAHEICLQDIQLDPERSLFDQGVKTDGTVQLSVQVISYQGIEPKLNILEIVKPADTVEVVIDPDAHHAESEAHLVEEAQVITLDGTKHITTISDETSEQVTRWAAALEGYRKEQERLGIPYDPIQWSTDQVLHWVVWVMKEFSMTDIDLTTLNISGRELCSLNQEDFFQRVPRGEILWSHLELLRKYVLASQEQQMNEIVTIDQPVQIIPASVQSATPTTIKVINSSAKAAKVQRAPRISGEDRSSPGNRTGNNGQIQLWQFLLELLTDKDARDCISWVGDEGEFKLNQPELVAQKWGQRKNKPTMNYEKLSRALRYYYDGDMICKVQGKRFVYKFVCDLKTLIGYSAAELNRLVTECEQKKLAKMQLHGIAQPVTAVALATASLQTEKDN
Outline: as §1

ERG = molecular target: T4, ERG (Homo sapiens, UniProt P11308 1-479)
T4 sequence: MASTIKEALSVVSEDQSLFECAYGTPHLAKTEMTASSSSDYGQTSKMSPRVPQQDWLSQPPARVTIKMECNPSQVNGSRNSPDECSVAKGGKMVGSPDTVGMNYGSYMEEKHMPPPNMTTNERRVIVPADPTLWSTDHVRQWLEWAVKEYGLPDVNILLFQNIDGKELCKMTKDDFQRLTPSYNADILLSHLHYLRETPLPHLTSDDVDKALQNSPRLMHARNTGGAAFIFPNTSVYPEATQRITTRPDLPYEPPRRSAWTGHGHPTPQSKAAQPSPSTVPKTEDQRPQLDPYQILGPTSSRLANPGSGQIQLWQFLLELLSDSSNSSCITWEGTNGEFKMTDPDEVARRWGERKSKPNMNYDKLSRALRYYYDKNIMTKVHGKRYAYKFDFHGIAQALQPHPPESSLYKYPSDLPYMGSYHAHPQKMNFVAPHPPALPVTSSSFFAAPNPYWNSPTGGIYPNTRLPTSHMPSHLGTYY
Outline: as §1

ELF1 = ELF1 (Homo sapiens, UniProt P32519 1-619)
Sequence of ELF1 (P32519 whole entry): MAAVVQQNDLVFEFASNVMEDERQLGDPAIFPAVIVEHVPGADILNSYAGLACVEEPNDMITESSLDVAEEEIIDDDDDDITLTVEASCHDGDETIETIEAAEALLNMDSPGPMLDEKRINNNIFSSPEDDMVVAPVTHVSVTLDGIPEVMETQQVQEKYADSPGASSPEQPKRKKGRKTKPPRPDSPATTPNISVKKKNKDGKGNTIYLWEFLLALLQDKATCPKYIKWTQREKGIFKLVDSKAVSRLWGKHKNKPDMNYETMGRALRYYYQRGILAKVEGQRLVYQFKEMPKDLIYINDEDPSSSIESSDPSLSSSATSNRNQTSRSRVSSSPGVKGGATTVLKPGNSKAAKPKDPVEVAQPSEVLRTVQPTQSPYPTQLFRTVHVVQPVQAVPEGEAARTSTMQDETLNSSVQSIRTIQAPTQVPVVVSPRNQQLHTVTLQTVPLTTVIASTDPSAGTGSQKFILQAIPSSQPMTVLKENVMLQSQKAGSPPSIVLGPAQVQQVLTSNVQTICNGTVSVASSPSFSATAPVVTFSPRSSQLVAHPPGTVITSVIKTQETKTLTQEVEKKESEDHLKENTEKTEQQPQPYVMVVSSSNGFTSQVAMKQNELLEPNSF
Outline: as §1

EHF = molecular target: T5, EHF (Homo sapiens, UniProt Q9NZC4 1-300)
T5 sequence: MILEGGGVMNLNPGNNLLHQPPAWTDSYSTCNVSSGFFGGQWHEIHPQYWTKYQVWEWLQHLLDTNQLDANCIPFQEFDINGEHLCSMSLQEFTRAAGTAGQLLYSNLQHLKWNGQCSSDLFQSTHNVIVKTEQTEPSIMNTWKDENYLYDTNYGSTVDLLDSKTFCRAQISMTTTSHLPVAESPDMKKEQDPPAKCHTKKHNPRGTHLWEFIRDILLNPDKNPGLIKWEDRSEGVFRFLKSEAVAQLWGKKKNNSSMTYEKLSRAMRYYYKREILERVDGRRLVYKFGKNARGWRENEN
Outline: as §1

SPI1 = SPI1 (Homo sapiens, UniProt P17947 1-270)
Outline: as §1

SPIB = SPIB (Homo sapiens, UniProt Q01892 1-262)
Sequence of SPIB (Q01892 whole entry): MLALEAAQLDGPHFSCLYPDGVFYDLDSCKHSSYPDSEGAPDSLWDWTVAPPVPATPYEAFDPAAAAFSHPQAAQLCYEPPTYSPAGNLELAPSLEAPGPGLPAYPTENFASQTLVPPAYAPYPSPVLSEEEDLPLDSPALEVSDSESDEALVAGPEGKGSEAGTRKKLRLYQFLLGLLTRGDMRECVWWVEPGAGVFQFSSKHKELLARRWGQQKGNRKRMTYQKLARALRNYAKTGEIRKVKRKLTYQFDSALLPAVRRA
Outline: as §1

ELK3 = molecular target: T6, ELK3 (Homo sapiens, UniProt P41970 1-407)
T6 sequence: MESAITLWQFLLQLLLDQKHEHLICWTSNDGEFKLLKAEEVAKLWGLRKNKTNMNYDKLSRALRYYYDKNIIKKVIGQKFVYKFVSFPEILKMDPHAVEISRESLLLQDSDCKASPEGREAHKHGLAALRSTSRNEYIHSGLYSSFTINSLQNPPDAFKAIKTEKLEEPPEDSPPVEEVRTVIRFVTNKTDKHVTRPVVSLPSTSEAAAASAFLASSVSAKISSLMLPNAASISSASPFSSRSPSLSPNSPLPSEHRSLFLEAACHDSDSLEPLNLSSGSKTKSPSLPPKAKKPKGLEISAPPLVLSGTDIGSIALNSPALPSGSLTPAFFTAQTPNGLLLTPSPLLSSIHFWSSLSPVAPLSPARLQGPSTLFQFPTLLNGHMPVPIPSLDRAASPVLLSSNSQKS
Outline: as §1

Sequence: GCCTTC
- binding signal (FLI1): 1.41 fold enrichment (6-mer frequency, TF over GST control)
- binding signal (ELK1): 1.51 fold enrichment (6-mer frequency, TF over GST control)
- binding signal (GABPA): 1.54 fold enrichment (6-mer frequency, TF over GST control)
- binding signal (ERG): 1.52 fold enrichment (6-mer frequency, TF over GST control)
- binding signal (ELF1): 1.58 fold enrichment (6-mer frequency, TF over GST control)
- binding signal (EHF): 1.43 fold enrichment (6-mer frequency, TF over GST control)
- binding signal (SPI1): 1.39 fold enrichment (6-mer frequency, TF over GST control)
- binding signal (SPIB): 1.54 fold enrichment (6-mer frequency, TF over GST control)
- binding signal (ELK3): 1.52 fold enrichment (6-mer frequency, TF over GST control)

Sequence: ATAATC
- binding signal (FLI1): 1.17 fold enrichment (6-mer frequency, TF over GST control)
- binding signal (ELK1): 1.16 fold enrichment (6-mer frequency, TF over GST control)
- binding signal (GABPA): 1.14 fold enrichment (6-mer frequency, TF over GST control)
- binding signal (ERG): 1.13 fold enrichment (6-mer frequency, TF over GST control)
- binding signal (ELF1): 1.07 fold enrichment (6-mer frequency, TF over GST control)
- binding signal (EHF): 1.14 fold enrichment (6-mer frequency, TF over GST control)
- binding signal (SPI1): 1.1 fold enrichment (6-mer frequency, TF over GST control)
- binding signal (SPIB): 1.08 fold enrichment (6-mer frequency, TF over GST control)
- binding signal (ELK3): 1.17 fold enrichment (6-mer frequency, TF over GST control)

Sequence: TATCCG
- binding signal (FLI1): 2.64 fold enrichment (6-mer frequency, TF over GST control)
- binding signal (ELK1): 2.53 fold enrichment (6-mer frequency, TF over GST control)
- binding signal (GABPA): 2.26 fold enrichment (6-mer frequency, TF over GST control)
- binding signal (ERG): 3.2 fold enrichment (6-mer frequency, TF over GST control)
- binding signal (ELF1): 2.38 fold enrichment (6-mer frequency, TF over GST control)
- binding signal (EHF): 2.48 fold enrichment (6-mer frequency, TF over GST control)
- binding signal (SPI1): 2.29 fold enrichment (6-mer frequency, TF over GST control)
- binding signal (SPIB): 2.8 fold enrichment (6-mer frequency, TF over GST control)
- binding signal (ELK3): 2.41 fold enrichment (6-mer frequency, TF over GST control)

Sequence: TCCCTA
- binding signal (FLI1): 1.35 fold enrichment (6-mer frequency, TF over GST control)
- binding signal (ELK1): 1.26 fold enrichment (6-mer frequency, TF over GST control)
- binding signal (GABPA): 1.26 fold enrichment (6-mer frequency, TF over GST control)
- binding signal (ERG): 1.3 fold enrichment (6-mer frequency, TF over GST control)
- binding signal (ELF1): 1.32 fold enrichment (6-mer frequency, TF over GST control)
- binding signal (EHF): 1.27 fold enrichment (6-mer frequency, TF over GST control)
- binding signal (SPI1): 1.52 fold enrichment (6-mer frequency, TF over GST control)
- binding signal (SPIB): 1.32 fold enrichment (6-mer frequency, TF over GST control)
- binding signal (ELK3): 1.34 fold enrichment (6-mer frequency, TF over GST control)

Sequence: TGCTGG
- binding signal (FLI1): 1.08 fold enrichment (6-mer frequency, TF over GST control)
- binding signal (ELK1): 1.09 fold enrichment (6-mer frequency, TF over GST control)
- binding signal (GABPA): 1.08 fold enrichment (6-mer frequency, TF over GST control)
- binding signal (ERG): 1.01 fold enrichment (6-mer frequency, TF over GST control)
- binding signal (ELF1): 1.11 fold enrichment (6-mer frequency, TF over GST control)
- binding signal (EHF): 1.11 fold enrichment (6-mer frequency, TF over GST control)
- binding signal (SPI1): 1.19 fold enrichment (6-mer frequency, TF over GST control)
- binding signal (SPIB): 1.1 fold enrichment (6-mer frequency, TF over GST control)
- binding signal (ELK3): 1.14 fold enrichment (6-mer frequency, TF over GST control)

Sequence: TAATAA
- binding signal (FLI1): 1.17 fold enrichment (6-mer frequency, TF over GST control)
- binding signal (ELK1): 1.19 fold enrichment (6-mer frequency, TF over GST control)
- binding signal (GABPA): 1.21 fold enrichment (6-mer frequency, TF over GST control)
- binding signal (ERG): 1.22 fold enrichment (6-mer frequency, TF over GST control)
- binding signal (ELF1): 1.16 fold enrichment (6-mer frequency, TF over GST control)
- binding signal (EHF): 1.24 fold enrichment (6-mer frequency, TF over GST control)
- binding signal (SPI1): 1.09 fold enrichment (6-mer frequency, TF over GST control)
- binding signal (SPIB): 1.27 fold enrichment (6-mer frequency, TF over GST control)
- binding signal (ELK3): 1.05 fold enrichment (6-mer frequency, TF over GST control)

Sequence: ATGAAC
- binding signal (FLI1): 1.31 fold enrichment (6-mer frequency, TF over GST control)
- binding signal (ELK1): 1.28 fold enrichment (6-mer frequency, TF over GST control)
- binding signal (GABPA): 1.27 fold enrichment (6-mer frequency, TF over GST control)
- binding signal (ERG): 1.19 fold enrichment (6-mer frequency, TF over GST control)
- binding signal (ELF1): 1.27 fold enrichment (6-mer frequency, TF over GST control)
- binding signal (EHF): 1.32 fold enrichment (6-mer frequency, TF over GST control)
- binding signal (SPI1): 1.21 fold enrichment (6-mer frequency, TF over GST control)
- binding signal (SPIB): 1.27 fold enrichment (6-mer frequency, TF over GST control)
- binding signal (ELK3): 1.44 fold enrichment (6-mer frequency, TF over GST control)

Sequence: CTACAT
- binding signal (FLI1): 1.43 fold enrichment (6-mer frequency, TF over GST control)
- binding signal (ELK1): 1.4 fold enrichment (6-mer frequency, TF over GST control)
- binding signal (GABPA): 1.44 fold enrichment (6-mer frequency, TF over GST control)
- binding signal (ERG): 1.32 fold enrichment (6-mer frequency, TF over GST control)
- binding signal (ELF1): 1.38 fold enrichment (6-mer frequency, TF over GST control)
- binding signal (EHF): 1.28 fold enrichment (6-mer frequency, TF over GST control)
- binding signal (SPI1): 1.38 fold enrichment (6-mer frequency, TF over GST control)
- binding signal (SPIB): 1.5 fold enrichment (6-mer frequency, TF over GST control)
- binding signal (ELK3): 1.43 fold enrichment (6-mer frequency, TF over GST control)
